The panel holds about 83,000 compounds, 20% with a hit somewhere; the sample as a whole holds those more often.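 Percent growth is the endpoint: 0 to 100 indicates growth inhibition (40 means 60% inhibition), 0 means no net growth, and negative values indicate cell death.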 A number with no mark means an inactive call. The source made the active and inactive calls. Rule for the calls: active = growth percent below 10; inactive = the rest.
Assays:
Experiment in all cases: NCI-60 one-dose screen, 48 h (100 = growth as untreated, 0 = no growth, -100 = all killed)
Conditions in all cases: 10 µM unless noted
DU-145 prostate = system: DU-145 prostate
K-562 leukemia = system: K-562 leukemia
MALME-3M melanoma = system: MALME-3M melanoma
MDA-MB-231 breast = system: MDA-MB-231 breast
RXF 393 renal = system: RXF 393 renal
SF-268 CNS = system: SF-268 CNS
SF-295 CNS = system: SF-295 CNS
UACC-257 melanoma = system: UACC-257 melanoma
M14 melanoma = system: M14 melanoma
SF-539 CNS = system: SF-539 CNS

Structure (SMILES)	growth (DU-145 prostate)	growth (K-562 leukemia)	growth (MALME-3M melanoma)	growth (MDA-MB-231 breast)	growth (RXF 393 renal)	growth (SF-268 CNS)	growth (SF-295 CNS)	growth (UACC-257 melanoma)	growth (M14 melanoma)	growth (SF-539 CNS)
CC1(C)OC2C(CO)OC(n3ccc(=O)[nH]c3=O)C2O1 (stereo not given)	112%	110%	85.2%	92.9%	113%	102%	104%	75.7%	105%	
O=Cc1ccc(F)cc1	109%	127%	85.1%	97.1%	86.9%	109%		106%	106%	101%
CC(CO)(CO)C(=O)O	105%	101%	90.4%	108%	99.5%	104%		98.4%	103%	97.9%
CSc1nsc(N)n1	115%	113%	93.5%	95.9%	108%	104%	101%	99.9%	97.6%	
Cc1cccnc1NC1OC(=O)c2ccccc21 (stereo not given)	102%	101%	93.7%	115%	118%	124%		100%	95.7%	109%
O=C(NC(=S)N1CC=CCC1)c1ccccc1	129%	111%	100%	104%	128%	108%	111%	105%	95.8%	
O=C(Nc1ccc([N+](=O)[O-])cc1)C(=O)Nc1ccc([N+](=O)[O-])cc1	110%	106%	105%	98.1%	109%	100%	102%	77.7%	104%	
Nc1ccc2ccccc2c1-c1c(N)ccc2ccccc12	25.8%	18.7%	42.4%	43%	6.23% (active)	54.1%	13.8%	18%	19.5%	
O=C(CC(CC(=O)c1ccccc1)c1ccccn1)c1ccccc1	110%	92.6%	91.5%	92.7%	111%	105%		105%	103%	106%
O=C(O)C1CSC(c2ccccc2)N1 (stereo not given)	105%	128%	98.8%	80.9%	106%	102%	99.8%	106%	95.6%	
C=CCN1CCCC1=O	114%	86.7%	96.9%	94.7%	128%	108%	98.3%	119%	98.8%	93%
ON1CCCC1	113%	90.7%	106%	114%	107%	106%		102%	104%	108%
CSc1cnc2ccccc2n1	115%	106%	88.7%	95.7%	111%	105%	97.9%	91.3%	97.3%	
O=C1NC(=O)C(c2ccccc2)O1 (stereo not given)	119%	92.6%	100%	122%	121%	115%		98.8%	100%	96.4%
CN(C)Cc1ccccn1	120%	107%	98.7%	98.8%	99.5%	111%	101%	99%	97.9%	92.1%
O=C1NCC2CCCC1C2 (stereo not given)	113%	106%	109%	102%	103%	103%		81.7%	96.7%	111%
CC(C)=CCC[C@@H](C)[C@H]1CC[C@@]2(C)C3=C(CC[C@]12C)[C@@]1(C)CC[C@H](O)C(C)(C)[C@@H]1CC3	126%	91.2%	110%	112%	95.9%	117%		121%	108%	101%
CCOC(=O)N[C@H]1CCc2cc(OC)c(OC)c(OC)c2-c2ccc(SC)c(=O)cc21	0.871% (active)	9.44% (active)	51.4%	-22% (active)	10.7%	23%	3.33% (active)	71%	4.1% (active)	-21.9% (active)
NC(=S)N/N=C/c1ccc(OC(=O)COc2ccc(Cl)cc2)cn1	29.3%	44.1%	45.5%	66.6%	67%	27.8%	99.2%	78.1%	17.9%	
c1ccc(-c2ccc3ccccc3c2)cc1	106%	111%	84.1%	91%	103%	89.9%	102%	94.7%	103%	
CC(=O)[C@@]1(O)CC[C@H]2[C@@H]3CC[C@@H]4CC(=O)CC[C@]4(C)[C@H]3[C@@H](O)C[C@@]21C	111%	94.9%	108%	99.6%	105%	99.1%	91.9%		93%	96.8%
COC(c1ccc2c(c1)OCO2)C(C)Br (stereo not given)	109%	87.3%	98.3%	94.8%	99.9%	107%	101%		97.1%	92.5%
OCC(O)COc1ccc(Cl)cc1Cl (stereo not given)	110%	88.6%	94.8%	97.8%	115%	105%	97.5%	79.6%	95.9%	
CC1=CC(=Nc2ccc(N(C)C)cc2)C=C(C)C1=O	101%	75.1%	92.6%	64%	65.1%	88.6%	97.3%	77.5%	91.9%	
CCNC(=O)Oc1ccc[nH]c1=O	117%	93.4%	103%	109%	116%	118%	106%	97.8%	102%	98.2%
O=C(c1ccccc1O)N1CCCC1	115%	89.1%	104%	105%	106%	106%	96.6%	80.2%	96.4%	
CSCCC(NC(=O)C(Cl)Cl)C(=O)O (stereo not given)	108%	97.8%	114%	99.3%	97.1%	99.1%	98.1%		93.8%	96.1%
NC(=S)N/N=C/c1ccc(OC(=O)COc2ccccc2)cn1	26.1%	53.4%	52.2%	60%	72.2%	30.7%	111%	90.6%	15%	
CCC(C)C1CCC(O)CC1 (stereo not given)	101%	99.2%	32.8%	112%	108%	99.3%	105%	103%	99%	94.8%
S=c1nc(-c2ccccn2)c(-c2ccccn2)n[nH]1	103%	105%	89.6%	118%	118%	102%		107%	98.3%	111%

— PubChem BioAssay (NCI)
